# Test results from ChEMBL document CHEMBL3988442, “University of Dundee, Small-Polar-MMV Screening Library” (2021).
# Among all 48,000 compounds or so, about 13,000 (27%) showed an effect of 50% or more. Some of the results follow.
# Test system: Wolbachia pipientis
# Assay: Anti-Wolbachia Cell-Based Screen
# Format: functional
# Design: scale not given: in the data most compounds retested in dose-response had high values
# Conditions: 5 µM
row,SMILES,Percent Effect [%]
1,Cn1nc(C2CCN(C(=O)c3cnccn3)C2)cc1CCO (stereo unspecified),76.91
2,O=C(O)C(F)(F)F.c1csc(CN2CCO[C@H]3[C@H](OCC4CCCC4)CC[C@@H]32)n1,-7.308
3,CS(=O)(=O)CCC(=O)N(Cc1c(F)cccc1F)C1CCCC1,-8.645
4,Cc1nc(C)c(C(=O)N2CCc3nnc(C4CCCCN4C)n3CC2)o1 (stereo unspecified),112.5
5,CCn1nc(CNC(=O)C2CCCN(C(=O)COC)C2)c2ccccc21 (stereo unspecified),-19.96
6,O=C1CCNc2cc3c(cc2CN1Cc1ccco1)OCO3,103.2
7,O=C(O)C(F)(F)F.O=C(c1cc(C2CC2)on1)N1C[C@@H]2COC[C@]2(COc2cccnc2)C1,101.2
8,Cc1csc(CN2CC(CO)Oc3ccccc32)n1 (stereo unspecified),-31.8
9,Cc1ccc(-c2nc(CN3CCn4c(C)nnc4C3)cs2)o1,51.15
10,CS(=O)(=O)N1CCC(c2nc3ccc(-c4cccc(F)c4)cn3n2)CC1,121.7
11,c1ccc(-c2nc(CCNCc3cccnc3)co2)cc1,108.2
12,O=C(O)c1ccccc1-c1ccc(CN2CCOCC2)cn1,106.2
13,O=C(O)c1cc(-c2ccc3c(c2)OCO3)cc(S(=O)(=O)NC2CC2)c1,1.562
14,Cc1csc(CCNc2ccc(C#N)cn2)n1,-3.132
15,CCc1ccc(C(=O)N2C[C@@H]3COC[C@@H](C(=O)NC)[C@@H]3C2)cc1,-16.14
16,Cc1cc(N2CCC(C(=O)O)(n3ccc(C(C)(C)C)n3)CC2)nc(N)n1,-17.81
17,CC1(C)OCC2(CO1)CN(C(=O)c1ccccc1Br)C2,-7.61
18,CC(C)c1nsc(N2CCn3c(nnc3-c3ccccc3)C2)n1,-7.754
19,CC(C)(C)n1ncc2c(=O)[nH]c(NC3CC=CC3)nc21,3.92
20,O=C(c1ncoc1-c1ccco1)N1CCCN(c2nccs2)CC1,-20.95
21,O=C(CC1CCCC1)N1C[C@@H]2CN(Cc3ccoc3)CCO[C@@H]2C1,-9.792
22,CCN(CC)c1ccc(CNC(=O)c2cccc(C)n2)cn1,13.97
23,CC(C)(C)n1nc(C(=O)NCC2(C(N)=O)CCOCC2)cc1C1CC1,8.942
24,O=S(=O)(NC[C@H]1OC[C@@H](NCc2cccs2)[C@@H]1O)c1ccccc1,-1.267
25,Cc1cc(C(C)NC(=O)c2cnc3onc(C)c3c2)c(C)o1 (stereo unspecified),7.597
26,COc1cccc(C2CN(CCc3ccncc3)CCO2)c1 (stereo unspecified),114.5

row,SMILES,Percent Effect [%]
1,CO[C@@H]1CC[C@@H](NS(=O)(=O)c2cn(C)nc2C)[C@H]1O,86.74
2,O=C(NC1CC1)N1CC[C@H](OCC2CC2)[C@@H]1Cc1cccnc1.O=C(O)C(F)(F)F,-2.258
3,CCn1c(N)nc2cc(C(=O)N3CC(c4ccccn4)C3)cnc21,10.45
4,CC(Cn1ccnc1)NC1CCN(Cc2cccc(O)c2)CC1 (stereo unspecified),-6.042
5,CN1CCN(C(=O)c2nc3c(s2)CCCN3C(=O)C2CC2)CC1.O=C(O)C(F)(F)F,-2.349
6,Cl.Cl.O=C(NC[C@H]1OC[C@@H](NC2CCNCC2)[C@@H]1O)C1CCCC1,-10.79
7,CS(=O)(=O)N1CCOC(CNC(=O)c2cccc(C#N)c2)C1 (stereo unspecified),-22.73
8,CS(=O)(=O)NC[C@@H]1OC[C@H]2CN(Cc3ccsc3)CC[C@H]21.O=C(O)C(F)(F)F,83.99
9,COc1cccc2c1OCC(CNC(=O)CSc1ccccn1)C2 (stereo unspecified),-6.827
10,CC(C)NC(=O)[C@@H]1CCO[C@@H]2CCN(c3ncccn3)C[C@H]21,-20.97
11,CCN(C(=O)c1nc2c(s1)CCCN2Cc1ccccc1)C(C)C,-4.382
12,CC(CC#N)N(C)Cc1ccccc1Cl (stereo unspecified),14.98
13,c1cnnc(N2CCCC2CNCc2nc3ccccc3o2)c1 (stereo unspecified),8.977
14,CCC(=O)N1CCC(O)(c2ncc(OC)nc2OC)CC1,-0.9107
15,O=C(NCc1cccnc1)[C@@H]1C[C@H]2[C@H](CCN2c2ncc(F)cn2)O1.O=C(O)C(F)(F)F.O=C(O)C(F)(F)F,-1.497
16,CCN(Cc1noc(C(C)C)n1)Cc1ccc(C#N)cc1F,13.78
17,Cn1ncc2c(NCCOCc3ccccc3)nc(C3CCCC3)nc21,18.15
18,Cc1cc(CS(=O)(=O)NCC2CCCCC2)on1,-6.001
19,Cc1nnc(NC(=O)NCc2ccc(OC(C)C)nc2)s1,85.37
20,CCc1ccc(CNC[C@H]2C[C@@H](CO)N(C)[C@H]2c2ccccc2F)o1,-16.71
21,O=C(CCCNCc1ccc(Cl)c2cccnc12)NC1CC1,-3.748
22,CS(=O)(=O)NC1CC2(CCN(CC3CC3)CC2)Oc2ccccc21.O=C(O)C(F)(F)F (stereo unspecified),88.61
23,Cc1ccccc1C(C#N)NC(=O)c1cccc2c1OCCO2 (stereo unspecified),0.1196
24,Cc1ccc(C(=O)N2Cc3c(CN4CCCCC4)nn(C)c3C2)cc1C.O=C(O)C(F)(F)F,-1.924
25,O=C(NCCN1CCNC1=O)c1cc(-c2ccc(O)cc2)n[nH]1,6.287
